# Hits are enriched below; roughly 3.3% of the tested compounds scored in any of these assays.
# HCV inhibitor = qHTS Assay for Inhibitors of Hepatitis C Virus (HCV); Huh7.5.1 HCVcc-Cre infection, luciferase reporter, 44 h; Potency, µM (doses to about 41.8 µM), for inactives: at the top dose activity change, negative = inhibition, usual class: inhibitors; 3.4% of 340,000 active; active = well fitted inhibition curve with a large enough effect; inconclusive = small, poorly fitted or top-dose-only effect, or another doubt; inactive = no such curve, though single readings can be large or run the other way
#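 1,000 cells/well; 4 h culture; + compound; + HCVcc-Cre (~0.5 moi); 44 h; luciferase substrate, RT 15 min; read 15 sec.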
# Vaccinia mCherry = qHTS for Stage-Specific Inhibitors of Vaccinia Orthopoxvirus: mCherry Reporter Primary qHTS. 0.63% of 310,000 active. Vaccinia virus mCherry reporter infection, fluorescence. Potency, µM (top dose mostly 36.5 µM), without a hit: at the highest dose activity change, negative = inhibition, usual class: inhibitors; calls by dose curve; tested in A549 cells; also: nearly all actives have a fitted effect of over 35% in size
# VACV Venus inh = qHTS for Stage-Specific Inhibitors of Vaccinia Orthopoxvirus: Venus Reporter Primary qHTS. 0.46% of 330,000 active. Potency, µM (highest dose often 36.5 µM), inactives show at the highest dose activity change, negative = inhibition, usual class: inhibitors. Vaccinia virus Venus reporter expression, fluorescence; calls by dose curve; tested in A549 cells; also: nearly all actives have a fitted effect of over 30% in size
# * = called active by the depositor; i = inactive; ? = inconclusive; nt = no result shown; [ ] = dose if it differs, or a comment. % is scaled to controls: 0 for no effect and ±100 for the full control effect; potency is read from the fitted curve at half-maximal effect.
SMILES,HCV inhibitor,Vaccinia mCherry,VACV Venus inh
O=C(NCCN1Cc2ccccc2OC(c2ccsc2)C1)c1cncs1 (stereo not drawn),nt,-11%,-5%
COc1ccc(/C=N/OCC(=O)Nc2cc(C)on2)cc1OC,-10%,i,-8%
Cc1ccc(-c2nnc(Sc3nc4ccccc4o3)c3ccccc23)cc1,?,10µM*,10µM*
CN1CCCN(C(=O)[C@@H]2C[C@@H](Sc3nc4ccccc4[nH]3)CN2Cc2ccc(-c3ccccc3)cc2)CC1,nt,-19%,-14%
O=S(=O)(Nc1nc2n(n1)C(c1ccc(F)cc1)C=C(c1ccccc1)N2)c1ccccc1 (stereo not drawn),nt,-18%,-21%
Cc1ccc(C2NC(c3ccc4c(c3)OCO4)=CC(c3cc(Br)ccc3O)N2)cc1 (stereo not drawn),nt,-19%,5%
Cc1noc(C)c1S(=O)(=O)N(CC(=O)Nc1ccc(F)cc1F)c1ccc(C(C)C)cc1,nt,-19%,-14%
CCOc1cc(S(=O)(=O)Nc2ccccc2CC)ccc1Cl,10µM*,-3%,-14%
Cc1cccc(N2CCN(C(=O)C(C)n3nc(C)n4c(cc5occc54)c3=O)CC2)c1C (stereo not drawn),10µM*,-25%,-21%
COc1cc(OC)c(OC)cc1CNC(=O)c1cccc(S(=O)(=O)N2CCc3ccccc3C2)c1,1.8µM*,-14%,-29%
CCOCCCn1c(SCc2nc3ccccc3s2)nc2ccccc2c1=O,11µM*,i,-5%
COc1cc([N+](=O)[O-])ccc1NC(=O)N1CCN(c2cc(-c3noc(C)n3)ccc2C)CC1,nt,-11%,-11%
COc1ccc(CNc2nccs2)cc1OC,-19%,i,-10%
CN(C)c1ccc(C(=O)c2ccccc2)cc1,-23%,nt,nt
CCN1CCN(c2nc(-c3ccccc3)nc3ccccc23)CC1,?,-23%,-15%
CCSc1nnc(-c2ccc(Cl)cc2)c2ccccc12,-24%,nt,nt
COC(=O)c1ccc(NC(=O)COc2ccccc2C(=O)Nc2ccccc2)cc1,nt,-14%,-20%
Cc1ccc(C)c(OCCn2c(-c3ccc(Cl)cc3)nc3ccccc3c2=O)c1C,nt,0%,9%
COc1cccc(-c2csc(NC3OC(=O)c4c3ccc(OC)c4OC)n2)c1 (stereo not drawn),-27%,?,-16%
CCN(CC)c1nc(C#N)cc(-c2ccc(OC)cc2)n1,7.1µM*,nt,?
COc1ccccc1C(=O)Nc1ccc(S(=O)(=O)N2CCN(C)CC2)cc1,0%,-21%,-28%
CCOC(=O)/C=c1\s/c(=C\c2c(OCC)ccc3ccccc23)c(=O)n1CC(=O)NCC1CCCO1 (stereo not drawn),3.5µM*,-19%,?
NC(C(=O)O)C1CC(Cl)=NO1 (stereo not drawn),2%[8.37 µM],nt,nt
COC(=O)[C@]1(C)CCC[C@]2(C)c3ccc(C(C)C)cc3C(=O)CC12 (stereo partly drawn),nt,-7%,1%
Cc1cccc2sc(NC(=O)c3ccc(Cl)s3)nc12,10µM*,i,-6%
SMILES,HCV inhibitor,Vaccinia mCherry,VACV Venus inh
O=C1CN(C(=O)N[C@@H](Cc2ccccc2)C(=O)N[C@@H](Cc2ccccc2)C(=O)O)c2ccccc2N1,13%,5%,0%
Cc1ccc(C(=O)Nc2ccc(N3CCN(C(=O)c4ccco4)CC3)cc2)c(Cl)c1,11µM*,-17%,-9%
CCc1nn(CCCC(=O)NCc2cc(Br)ccc2OC)c(=O)c2cc3occc3n12,10µM*,1%,-1%
CCc1nn(CCCC(=O)NCc2ccco2)c(=O)c2cc3occc3n12,?,i,-8%
O=C1C(Cl)=C(N2CCC(C(=O)O)CC2)C(=O)c2ccccc21,-3%,nt,nt
CCN(C(=O)COC(=O)/C=C/c1cccc(Br)c1)C1CCS(=O)(=O)C1 (stereo not drawn),-13%,?,?
Cc1ccnc(NC(=O)Cc2ccc(-c3ccccc3)cc2)c1,4µM*,nt,nt
Cc1nc(NCc2ccc3nsnc3c2)sc1-c1ccn(C)n1,nt,-21%,-17%
NCCc1nnc(SCc2ccc(Cl)cc2)o1,nt,-10%,-10%
O=C(NCC(=O)N(c1ccccc1F)C(C(=O)NC1CCCC1)c1cccnc1)c1ccco1 (stereo not drawn),12%,-1%,2%
COc1ccccc1CC(=O)N1CCN(c2ccc([N+](=O)[O-])cc2)CC1,6.3µM*,nt,nt
NC(N)=NN=C(c1ccc(F)cc1)c1ccc(C(F)(F)F)cc1,?,?,13µM*
CCC[C@@H](CN1CCC[C@H]1CN1C(N)=NC[C@H]1C(C)C)N1C[C@@H]([C@H](C)CC)N(CCCC2CCCC2)C1=N,-61%,i,-14%
C=CC1CN(C(=O)OCC(Cl)(Cl)Cl)C2CC3c4ccc(OC)cc4NC3C3CC1C2CO3 (stereo not drawn),10µM*,-19%,-13%
OCCN1CCN(CC(O)COc2ccc(Cl)cc2)CC1 (stereo not drawn),-28%,nt,-13%
COCCNC(=O)C1(C)CCCN(C(=O)c2ccccc2OC)C1 (stereo not drawn),nt,44%,7%
C=C1C=C(C(F)F)n2ncc(C(=O)Nc3cccc(CC)c3)c2N1,nt,-14%,-15%
CCc1ccc(-c2cc3c(=O)n(CC(=O)NCCN4CCCCC4C)nc(C)n3n2)cc1 (stereo not drawn),11µM*,-15%,-10%
CCc1nn(CCCC(=O)NCc2ccc(OC(C)C)cc2)c(=O)c2cc3occc3n12,8.9µM*,-13%,?
Cn1c(CNC(=O)CNC(=O)c2ccc(C(C)(C)C)cc2)cc(=O)n(C)c1=O,-1%,nt,nt
COc1ccc2c(c1)c(CCN)c(C)n2Cc1ccccc1,?,-14%[7.34 µM],-7%[7.34 µM]
Cc1cccn2c(=O)c3cc(C(=O)NCC4CCCO4)c(=N)n(C4CCCCC4)c3nc12 (stereo not drawn),?,i,-13%
O=C(COc1ccc2oc3c(c2c1)CCCC3)Nc1cccc(Br)c1,nt,1%,-2%
CC(C)(C)OC(=O)N1CCC(NC(=O)c2nc[nH]c2C(=O)N2CCN(c3ccccc3)CC2)CC1,12%,-7%,-16%
Fc1ccccc1CNc1ncnc2sccc12,2.2µM*,-14%,8%
SMILES,HCV inhibitor,Vaccinia mCherry,VACV Venus inh
CCC1CN(C(=O)NCc2ccccc2)c2cc(Cl)ccc2O1 (stereo not drawn),5.6µM*,-2%,-7%
CCOc1ccc2oc(=O)cc(CN3CCN(C(=O)c4cccc(F)c4)CC3)c2c1,nt,-8%,-5%
CN(c1cccc(NC(=O)CN(c2cccc(Cl)c2)S(=O)(=O)c2ccc(Cl)cc2)c1)S(C)(=O)=O,22µM*,-7%,?
CCNC(=O)CC1C(=O)N(C)C(=S)N1NC(=O)c1ccc(Cl)cc1 (stereo not drawn),19%,-20%,-9%
Cc1ccc(Cn2c(=O)n(Cc3ccc(Cl)cc3)c(=O)c3cccnc32)cc1,nt,-20%,-8%
CC1CCCC(NC(=O)COC(=O)/C=C/c2ccc([N+](=O)[O-])cc2)C1C (stereo not drawn),23%,i,-11%
O=C(CN1CCN(S(=O)(=O)c2ccccc2)CC1)N1CCCCC1,19%,-12%,-5%
CN1CCN(C2=C(Cl)C(=O)C(c3cnc(N4CCCCC4)s3)=C(Cl)C2=O)CC1,-27%,14%,72%
CCc1ccc(-n2cnc3cc(C(=O)NCc4ccc(C)cc4)ccc32)cc1,nt,-10%,-9%
Cc1nn(-c2nc3ccccc3s2)c(C)c1Oc1ccccc1O,10µM*,?,-12%
CN1CCC(N(C)S(=O)(=O)c2ccc(NC(=O)COc3cccc(C(F)(F)F)c3)cc2)CC1,?,?,-27%
CC(=O)Nc1cccc(-c2ccnc3c2CC(C(=O)NCc2ccco2)O3)c1 (stereo not drawn),nt,-10%,?
